Screens as filed in PubChem.
TCR act: Activators of T cell receptors: qHTS campaign; primary human leukocytes, anti-CD3, IL-2 HTRF, 48 h; Potency, µM (doses to about 9.22 µM), for the others: top-dose activation of IL-2 secretion, actives largely listed as activators; 330,000 tested, under 10 active; AID 504894, 2011; also: % of control where 0% means no effect
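Primary human leukocytes receive a-CD3 beads and test compound and are incubated 48 hr. Secreted IL-2 is then assayed by HTRF, measuring 665nm acceptor emission after 320nm excitation of the europium donor.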
A-T KAP1 phos: qHTS Assay for Identifying a Potential Treatment of Ataxia-Telangiectasia; F2112 A-T fibroblasts, KAP-1 phosphorylation AlphaLISA; neocarzinostatin DNA damage 30 min before lysis; Potency, µM (highest dose often 57.5 µM), without a hit: top-dose activation, most hits filed as activators; 320,000 tested, 0.19% active; AID 485349, 2010; also: potency is read from the fitted curve at half-maximal effect; % of control where 0% means no effect; nearly all actives have a fitted effect of over 45% in size
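hTERT-immortalized A-T patient fibroblasts (F2112), 500 cells/well in OPTI-MEM, 1% FBS, got compounds for 60 min, then NCS for 30 min at 37C. Lysates were then assayed for phospho-KAP-1 by AlphaLISA (anti-pKAP1 donor, anti-KAP1 acceptor beads), 6 hr at 25C.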
Nrf2 ARE act: qHTS of Nrf2 Activators; AID 624171, 2012; AREc32 ARE-luciferase reporter (MCF7-derived line), luminescence, 24 h; 410,000 tested, 0.31% active; Potency, µM (series often up to 46.1 µM), without a hit: at the top dose activation, usual class: activators; also: potency is read from the fitted curve at half-maximal effect; % of control where 0% means no effect; nearly all actives have a fitted effect of over 65% in size
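Nrf2 activation is followed as ARE-luciferase induction in the AREc32 line after one day of compound treatment; luminescence is read with Steady-Glo.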
A549 viability: Nrf2 qHTS screen for inhibitors: counterscreen for cytotoxicity | A549 ARE-Fluc cells, CellTiter-Fluor viability, 18-24 h | Potency, µM (titrated, usually from 46 µM), without a hit: top-dose activity change, negative = cytotoxicity, actives largely listed as inhibitors | 390,000 tested, 0.16% active | AID 504648, 2011; also: potency is read from the fitted curve at half-maximal effect; % is scaled to controls: 0 for no effect and ±100 for the full control effect
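A549 ARE-Fluc cells in 5% FBS OPTI-MEM, 5000 cells/well, rested 2 h then exposed to compounds in concentration-response for 18-24 h at 37 °C. Viability by CellTiter-Fluor fluorescence (Ex 405/Em 525) after 30 min; luciferase luminescence (BugLite, 15 min, RT) read afterwards.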
Nrf2 inh: Nrf2 qHTS screen for inhibitors. Potency, µM (top dose mostly 46 µM), without a hit: at the highest dose activity change, negative = inhibition, usual class: inhibitors. 360,000 tested, 2.1% active. AID 504444, 2011. A549 ARE-Fluc reporter, luciferase luminescence, 18-24 h; also: potency is read from the fitted curve at half-maximal effect; % is scaled to controls: 0 for no effect and ±100 for the full control effect; nearly all actives have a fitted effect of over 60% in size
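In this cell-based qHTS, ARE-driven firefly luciferase in A549 cells reports Nrf2 activity; the luminescent signal after BugLite lysis is the measured value, with a prior CellTiter-Fluor read for cell health.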
CCT chaperon mod: High-Throughput Screening for Modulators of Cytosolic Chaperonin Activity; purified chaperonin ATPase assay, HTRF ADP detection, 30 min; activity change, % (no concentration beside the values), hits read low; 360,000 tested, 0.3% active; in the data active = activity change below about -30%; also: % is scaled to controls: 0 for no effect and ±100 for the full control effect
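ATPase activity: ADP formed was measured by HTRF Transcreener (665/615 nm ratio) after 30 min at 37 deg C with 10 uM ATP. Compounds screened at one 76 uM concentration against 40 or 20 nM TRiC in Tris pH 7.4/KCl/MgCl2/DTT buffer.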
* hit, by the source's call; u = inconclusive; x = not tested or not shown; [ ] = another dose, or the depositor's remark. A selection: hits, their analogues and other compounds. The true share with any hit is near 2.6%. Unless noted, calls follow the shape of the dose curve; as a rule, active = well fitted curve in the direction sought with a large enough effect; inconclusive = small, poorly fitted or top-dose-only effect, or another doubt; inactive = no such curve, though single readings can be large; an effect the other way counts as inactive or inconclusive.

SMILES | TCR act | A-T KAP1 phos | Nrf2 ARE act | A549 viability | Nrf2 inh | CCT chaperon mod
CN1CCN(C(=O)Nc2cccc(Cl)c2)c2cccnc21 | x | x | 6% | 1% | 2% | x
Cc1nnsc1S(=O)(=O)c1ccccc1 | -4% | -7% | 1% | 0% | 8.2µM* | -1
CC1CC1c1ccc(/C=C(\C#N)C(=O)Nc2ccccc2Cl)o1 (stereo not given) | -3%[46.1 µM] | 6% | 13µM* | -4% | 28% | -2
O=C1c2ccccc2C(=O)N1c1ccncc1 | x | x | x | -3% | 8% | x
Cc1cc(C)c2sc(N(CCCN(C)C)C(=O)c3ccc(Br)s3)nc2c1 | 10% | 0% | -2% | u | 15µM* | 2
CC1Oc2ccccc2C=C1/C=N/NC(=O)c1ccccc1 (stereo not given) | -7%[46.1 µM] | 4% | 4% | 0% | u | -45*
COC(=O)c1c(NC(=O)c2c(OC)cccc2OC)sc2c1C(C(=O)OC)CC2 (stereo not given) | -7% | 17% | 4% | u | 13µM* | -1
CCc1ccc(CNC(=O)CCCN2C(=O)c3cccnc3Oc3ccc(Cl)cc32)cc1 | x | x | 1% | -3% | -9% | x
COc1ccc(-n2nc3c(c2NC(=O)COc2ccccc2F)CS(=O)(=O)C3)cc1 | -4% | 5% | -1% | -6% | -13% | -32*
Cc1c(CCC(=O)O)c(=O)oc2cc3occ(-c4ccc(F)cc4)c3cc12 | -2% | -2% | 4% | 4% | 4% | 0
Cc1cc(C(=O)CSc2nc(N)cc(N)n2)c(C)n1CC1CCCO1 (stereo not given) | 2% | 6% | 0% | -6% | u | -1
CC(C)(C)Nc1nc(N2CCCC2)nc(N2CCCC2)n1 | -7% | -2% | 0% | 15µM* | u | -2
CCOc1ccccc1C1N=C(c2ccc(OC)cc2)CC(c2ccccc2O)N1 (stereo not given) | -5% | 8% | 16µM* | -10% | u | -2
CCOC(=O)c1cnc(-c2ccccc2)nc1-c1ccccc1 | -5% | u | 7.9µM* | 3% | u | -2
O=C(Nc1ccc2nc(-c3ccc(Br)o3)[nH]c2c1)c1cccs1 | 4% | -3% | 7% | u | 18µM* | -3
COc1ccc(C2CC(=O)c3cnn(-c4nc(C)cc(C)n4)c3C2)cc1 (stereo not given) | -5% | 5% | -1% | -19% | u | -3
COc1ccc(C2NC(=O)NC(C)=C2C(=O)OC2CCCCC2)cc1 (stereo not given) | x | x | 0% | x | x | 2
CCCCNS(=O)(=O)c1ccc(S(=O)(=O)NCc2ccncc2)cc1 | 7%[46.1 µM] | x | 0% | -16% | 7.3µM* | -3
COc1cccc(C2=NN(S(C)(=O)=O)C(c3cn(-c4ccccc4)nc3-c3cccs3)C2)c1 (stereo not given) | x | x | 3% | -3% | -16% | x
COc1cc2ncnc(NCc3ccccc3)c2cc1OC | -2% | -3% | 1% | -9% | u | -2
N=c1c2c(ncn1-c1ccccc1)Oc1ccc3ccccc3c1C2c1ccc2c(c1)OCO2 (stereo not given) | x | x | x | 15µM* | 21µM* | x
Cc1ccc(NC(=O)Cc2nc(-c3c[nH]c(C(=O)N4CCCC4)c3)cs2)c(C)c1 | 17% | -5% | 9% | 0% | 21µM* | -6
FC(F)Oc1ccc(-c2csc(=Nc3cccnc3)n2CC2CCCO2)cc1 (stereo not given) | 7%[46.1 µM] | x | 1% | 0% | 15µM* | -1
COc1ccc(C(=O)OCC(O)COC(=O)c2ccc(OC)cc2)cc1 | 1% | x | 2% | -16% | u | 0
CCOC(=O)N1CCN(C(=O)c2ccc(N(C)S(=O)(=O)c3ccc(C)cc3)cc2)CC1 | -1% | -13% | 0% | -11% | 23µM* | 2
SMILES | TCR act | A-T KAP1 phos | Nrf2 ARE act | A549 viability | Nrf2 inh | CCT chaperon mod
COc1ccc2oc(-c3ccc(NC(=O)c4ccc(N5CCOCC5)c([N+](=O)[O-])c4)cc3)nc2c1 | 3%[46.1 µM] | 11% | 4% | -11% | -24% | 1
CCOc1ccc(-c2csc(/C(C#N)=C\c3ccc(O)c([N+](=O)[O-])c3)n2)cc1 | -18%[46.1 µM] | -16% | 0% | 16µM* | u | -2
N#Cc1ccc(CSc2ccc(S(=O)(=O)N3CCCC3)cn2)cc1 | -41% | 9% | 3% | 3% | u | 0
CCOc1cc(/C=C2\CCCC(C(=O)C(F)(F)F)=C2O)ccc1O | -1%[46.1 µM] | -6% | u | 0% | 14% | -2
CC1(C(=O)NS(=O)(=O)c2ccc(C#N)cc2)CCN1C(=O)CCC1CCCC1 (stereo not given) | x | x | 0% | x | x | -1
COCCNC(=O)Nc1ccc2c(c1)N(C)C(=O)c1ccccc1S2 | -15% | 1% | 2% | 0% | -7% | -4
Cc1ccc(S(=O)(=O)NCc2ccccn2)c(C)c1C | -2% | 19% | 0% | 0% | -3% | 1
CC(C1CC1)N(Cc1ccccc1)C(=O)NC(=O)c1ccccc1 (stereo not given) | 3% | -2% | 0% | 2% | -7% | 0
Cc1ccccc1CC1(CO)CCCN(C(=O)c2cc(Cl)ccc2F)C1 (stereo not given) | -2% | 5% | 0% | -9% | 12µM* | -2
CC1CCCN(S(=O)(=O)c2ccc(C(=O)Nc3nnc(-c4ccccc4Cl)o3)cc2)C1 (stereo not given) | -11% | -3% | 1% | -4% | u | 0
Oc1ccc(/C=C/c2ccccc2)c2cccnc12 | x | x | x | -5% | u | x
O=C1c2cccc3cccc(c23)C(=O)N1CCCN(C(=O)c1cccs1)c1cccc(F)c1 | -1%[46.1 µM] | -3% | 3.2µM* | 0% | u | -2
COc1ccc(C(NC(C)=O)c2cc(Cl)c3cccnc3c2O)cc1 (stereo not given) | -6% | 9% | 0% | -12% | u | 1
Cc1cc(C)c(S(=O)(=O)N2CCN(S(=O)(=O)N3CCCCCC3)CC2)c(C)c1 | 1% | 11% | 0% | 3% | 25% | 0
CCN(CCc1ccccc1)c1ccc2c(c1)C1CC2CCN1C(=O)OCc1ccccc1 (stereo not given) | -5% | x | -1% | -6% | 27% | 0
O=C(CSc1nccc(-c2cccs2)n1)Nc1cccc(Cl)c1Cl | -19% | 0% | 2.2µM* | 9% | -13% | -4
Cc1ccc(N2CC(C(=O)NCC3CCCO3)CC2=O)cc1Cl (stereo not given) | 5% | 5% | 0% | 5% | 12% | -143*
COc1ccc(-c2noc(-c3ccc(NCCc4ccccc4)c([N+](=O)[O-])c3)n2)cc1OC | x | x | 0% | -4% | -6% | x
O=C(O)/C=C/c1cn(Cc2ccccc2Cl)nc1-c1ccccc1 | -6% | 10µM* | 0% | -1% | -22% | -1
